In the supplement of paper PMC10849652 one finds log2 fold change data, which are given here for 15 targets.

Common to all, as to assay: log2 fold change, soluble protein after heating vs DMSO (PISA); higher = thermal stabilisation; K562 lysate, 10 uM; active = over 0.2 and 3.5 SD of the protein, either way, in both replicates (recomputed)
Compound in experiment [1]: CCCS(=O)(=O)Nc1ccc(F)c(C(=O)c2c[nH]c3ncc(-c4ccc(Cl)cc4)cc23)c1F [vemurafenib]
In a few lines: (§1)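 Thermal stability, expressed as log-two fold change relative to solvent controls, is given from duplicates. Crude K562 extract in PBS pH 7.4 with 1 mM MgCl2, at 1 mg/mL protein, was treated with 10 μM compound for 30 min and heated in aliquots for 3 min across 48°C-58°C. After pooling, adjustment to 0.5% NP-40 at 4°C and centrifugation at 21,000xg for 90 min, supernatant protein was measured by TMTpro 16plex LC-MS/MS with channel sums equalised.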

Compound in experiment [2]: CCCS(=O)(=O)Nc1ccc(F)c(C(=O)c2c[nH]c3ncc(Cl)cc23)c1F
The method, boiled down: as §1

Compound in experiment [3]: CCN(CCCOc1ccc2c(Nc3cc(CC(=O)Nc4cccc(F)c4)[nH]n3)ncnc2c1)CCOP(=O)(O)O [barasertib]
The method, boiled down:
as §1

Compound in experiment [4]: CC[C@@H]1C(=O)N(C)c2cnc(Nc3ccc(C(=O)NC4CCN(C)CC4)cc3OC)nc2N1C1CCCC1
The method, boiled down:
as §1

Compound in experiment [5]: CC[C@@H]1C(=O)N(C)c2cnc(Nc3ccc(C(=O)N[C@H]4CC[C@H](N5CCN(CC6CC6)CC5)CC4)cc3OC)nc2N1C(C)C [volasertib]
The method, boiled down:
as §1

Compound in experiment [6]: CCn1c(C(=O)N(C2CC2)C2CC2)cc2c3c(ncn3C)c(Nc3cc(C)n(C)n3)nc21
The method, boiled down:
as §1

Compound in experiment [7]: CCn1cc(-c2ccnc3[nH]c(-c4cccc(CN(C)C)c4)cc23)c(-c2ccc(NC(=O)N(C)C)cc2)n1
The method, boiled down: as §1

Compound in experiment [8]: CN1CCC(CNc2ccc3ncc(-c4cccc(OC(F)(F)F)c4)n3n2)CC1
The method, boiled down: as §1

Compound in experiment [9]: CN1CCN(CCOc2cc(OC3CCOCC3)c3c(Nc4c(Cl)ccc5c4OCO5)ncnc3c2)CC1 [saracatinib]
The method, boiled down:
as §1

Compound in experiment [10]: CN1CCN(c2nc(C3=C(c4c[nH]c5ccccc45)C(=O)NC3=O)c3ccccc3n2)CC1 [sotrastaurin]
In a few lines: as §1

Targets with a hit are over-represented here; the source holds about 8,800 in all. About 0.5% of all pairs of compound and target were hits. Values without a mark were called inactive.

Chain of UniProt Q8WWV3 (Q8WWV3 whole entry, looked up): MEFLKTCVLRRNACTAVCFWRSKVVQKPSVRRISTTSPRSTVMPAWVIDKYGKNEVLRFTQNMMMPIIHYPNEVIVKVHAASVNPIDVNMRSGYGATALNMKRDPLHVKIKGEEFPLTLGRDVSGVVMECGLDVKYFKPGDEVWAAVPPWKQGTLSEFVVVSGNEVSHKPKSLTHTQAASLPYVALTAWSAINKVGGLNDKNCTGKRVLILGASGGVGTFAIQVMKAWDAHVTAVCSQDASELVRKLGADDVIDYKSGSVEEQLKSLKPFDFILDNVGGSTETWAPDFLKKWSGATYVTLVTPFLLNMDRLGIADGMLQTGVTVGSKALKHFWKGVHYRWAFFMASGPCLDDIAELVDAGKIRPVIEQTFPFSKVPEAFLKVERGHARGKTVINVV
Chain of UniProt O75446 (O75446 whole entry, looked up): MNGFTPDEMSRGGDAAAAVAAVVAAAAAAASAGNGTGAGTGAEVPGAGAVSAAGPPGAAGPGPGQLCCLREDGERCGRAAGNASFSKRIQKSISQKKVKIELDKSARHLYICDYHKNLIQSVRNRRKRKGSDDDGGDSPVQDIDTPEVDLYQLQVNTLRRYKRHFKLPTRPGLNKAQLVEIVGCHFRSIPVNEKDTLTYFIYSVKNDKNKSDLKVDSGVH
Chain of UniProt O75150 (O75150 whole entry, looked up): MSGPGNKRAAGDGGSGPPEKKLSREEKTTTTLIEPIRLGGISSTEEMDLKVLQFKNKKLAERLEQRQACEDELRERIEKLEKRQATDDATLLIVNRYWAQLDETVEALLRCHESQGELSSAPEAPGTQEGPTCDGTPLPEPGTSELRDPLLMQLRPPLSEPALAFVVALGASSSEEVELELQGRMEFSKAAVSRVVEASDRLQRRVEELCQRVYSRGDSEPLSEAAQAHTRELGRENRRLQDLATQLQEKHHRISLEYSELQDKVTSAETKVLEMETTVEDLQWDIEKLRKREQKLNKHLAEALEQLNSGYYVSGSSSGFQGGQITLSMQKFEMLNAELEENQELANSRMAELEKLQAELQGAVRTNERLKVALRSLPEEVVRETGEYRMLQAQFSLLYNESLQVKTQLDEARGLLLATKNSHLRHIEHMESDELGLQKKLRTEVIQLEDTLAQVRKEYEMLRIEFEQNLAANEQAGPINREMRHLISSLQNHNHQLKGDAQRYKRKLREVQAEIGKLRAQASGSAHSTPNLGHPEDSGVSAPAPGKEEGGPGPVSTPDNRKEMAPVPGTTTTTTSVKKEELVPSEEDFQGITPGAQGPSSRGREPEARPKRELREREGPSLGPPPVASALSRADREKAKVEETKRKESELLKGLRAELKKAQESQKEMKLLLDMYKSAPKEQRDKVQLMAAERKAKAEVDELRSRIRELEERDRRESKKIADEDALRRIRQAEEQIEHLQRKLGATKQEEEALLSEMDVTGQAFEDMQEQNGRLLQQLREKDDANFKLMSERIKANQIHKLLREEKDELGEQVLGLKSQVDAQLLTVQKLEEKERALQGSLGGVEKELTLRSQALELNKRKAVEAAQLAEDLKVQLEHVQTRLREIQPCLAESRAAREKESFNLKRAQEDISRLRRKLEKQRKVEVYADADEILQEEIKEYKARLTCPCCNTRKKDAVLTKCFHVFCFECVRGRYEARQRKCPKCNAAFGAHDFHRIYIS
Chain of UniProt Q53S08 (Q53S08 whole entry, looked up): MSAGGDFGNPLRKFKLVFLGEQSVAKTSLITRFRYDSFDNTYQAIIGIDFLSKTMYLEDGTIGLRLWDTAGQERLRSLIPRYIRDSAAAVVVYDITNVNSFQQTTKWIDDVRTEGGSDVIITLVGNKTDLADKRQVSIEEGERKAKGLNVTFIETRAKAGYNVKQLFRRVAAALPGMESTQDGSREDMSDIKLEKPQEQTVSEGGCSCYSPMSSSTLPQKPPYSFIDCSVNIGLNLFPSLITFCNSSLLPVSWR
Chain of UniProt O15027 (O15027 whole entry, looked up): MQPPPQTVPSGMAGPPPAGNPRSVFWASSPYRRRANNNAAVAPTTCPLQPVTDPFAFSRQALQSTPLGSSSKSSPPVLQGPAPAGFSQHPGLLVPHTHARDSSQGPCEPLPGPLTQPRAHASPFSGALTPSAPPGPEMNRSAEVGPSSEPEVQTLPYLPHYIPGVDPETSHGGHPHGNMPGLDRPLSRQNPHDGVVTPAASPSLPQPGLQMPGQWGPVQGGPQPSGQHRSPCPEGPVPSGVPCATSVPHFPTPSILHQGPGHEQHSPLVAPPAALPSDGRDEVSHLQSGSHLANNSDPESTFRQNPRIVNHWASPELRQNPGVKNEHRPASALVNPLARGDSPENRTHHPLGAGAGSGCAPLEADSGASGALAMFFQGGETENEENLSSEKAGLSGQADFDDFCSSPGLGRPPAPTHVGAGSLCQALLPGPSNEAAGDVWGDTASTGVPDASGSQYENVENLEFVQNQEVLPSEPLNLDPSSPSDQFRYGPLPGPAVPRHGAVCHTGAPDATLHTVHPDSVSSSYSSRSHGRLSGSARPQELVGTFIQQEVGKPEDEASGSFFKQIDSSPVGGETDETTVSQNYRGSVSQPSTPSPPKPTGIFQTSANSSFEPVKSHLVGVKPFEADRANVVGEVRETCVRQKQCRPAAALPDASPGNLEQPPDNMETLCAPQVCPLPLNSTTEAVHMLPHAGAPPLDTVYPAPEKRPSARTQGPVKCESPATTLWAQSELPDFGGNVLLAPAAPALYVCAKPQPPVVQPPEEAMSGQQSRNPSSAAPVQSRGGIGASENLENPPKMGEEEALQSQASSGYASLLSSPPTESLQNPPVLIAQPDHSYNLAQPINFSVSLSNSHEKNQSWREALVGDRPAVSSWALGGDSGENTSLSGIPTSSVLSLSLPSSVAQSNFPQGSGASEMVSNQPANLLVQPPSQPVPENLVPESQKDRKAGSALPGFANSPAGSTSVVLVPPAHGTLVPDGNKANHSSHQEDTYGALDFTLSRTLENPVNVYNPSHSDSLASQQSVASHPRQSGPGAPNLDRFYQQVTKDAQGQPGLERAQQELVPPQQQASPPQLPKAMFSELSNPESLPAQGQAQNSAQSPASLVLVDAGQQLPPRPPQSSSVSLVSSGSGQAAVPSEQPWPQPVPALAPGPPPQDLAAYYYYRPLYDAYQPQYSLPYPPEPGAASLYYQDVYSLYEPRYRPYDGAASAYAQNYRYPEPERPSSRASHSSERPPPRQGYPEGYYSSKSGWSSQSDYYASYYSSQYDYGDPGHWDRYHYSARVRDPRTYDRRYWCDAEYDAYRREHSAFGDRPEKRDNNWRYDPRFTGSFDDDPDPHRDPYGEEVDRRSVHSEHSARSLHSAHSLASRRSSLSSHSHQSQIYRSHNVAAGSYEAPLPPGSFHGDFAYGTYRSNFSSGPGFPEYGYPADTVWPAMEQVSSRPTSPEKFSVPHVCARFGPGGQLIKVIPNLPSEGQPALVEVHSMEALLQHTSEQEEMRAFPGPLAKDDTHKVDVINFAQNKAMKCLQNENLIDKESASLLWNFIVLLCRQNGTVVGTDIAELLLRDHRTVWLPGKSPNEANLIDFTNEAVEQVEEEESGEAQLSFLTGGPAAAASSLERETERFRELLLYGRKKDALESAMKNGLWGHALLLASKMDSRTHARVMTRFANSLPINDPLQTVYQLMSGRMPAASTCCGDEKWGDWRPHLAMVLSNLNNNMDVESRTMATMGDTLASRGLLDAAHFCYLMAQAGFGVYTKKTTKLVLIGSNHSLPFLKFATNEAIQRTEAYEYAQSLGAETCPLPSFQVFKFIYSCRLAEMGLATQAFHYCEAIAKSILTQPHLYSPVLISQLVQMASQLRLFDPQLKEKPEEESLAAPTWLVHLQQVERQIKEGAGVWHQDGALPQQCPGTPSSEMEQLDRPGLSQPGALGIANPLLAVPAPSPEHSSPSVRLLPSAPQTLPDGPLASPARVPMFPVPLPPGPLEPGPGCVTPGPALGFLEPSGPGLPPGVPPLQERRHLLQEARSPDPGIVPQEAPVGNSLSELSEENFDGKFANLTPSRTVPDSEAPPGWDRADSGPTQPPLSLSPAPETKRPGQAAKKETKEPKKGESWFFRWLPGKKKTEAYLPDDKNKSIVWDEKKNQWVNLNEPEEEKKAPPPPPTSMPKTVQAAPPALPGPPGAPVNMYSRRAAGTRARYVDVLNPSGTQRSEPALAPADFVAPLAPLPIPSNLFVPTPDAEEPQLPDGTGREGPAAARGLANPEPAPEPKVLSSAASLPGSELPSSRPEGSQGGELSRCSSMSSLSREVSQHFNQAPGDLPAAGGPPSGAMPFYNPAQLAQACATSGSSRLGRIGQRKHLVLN
Chain of UniProt Q5TBB1 (Q5TBB1 whole entry, looked up): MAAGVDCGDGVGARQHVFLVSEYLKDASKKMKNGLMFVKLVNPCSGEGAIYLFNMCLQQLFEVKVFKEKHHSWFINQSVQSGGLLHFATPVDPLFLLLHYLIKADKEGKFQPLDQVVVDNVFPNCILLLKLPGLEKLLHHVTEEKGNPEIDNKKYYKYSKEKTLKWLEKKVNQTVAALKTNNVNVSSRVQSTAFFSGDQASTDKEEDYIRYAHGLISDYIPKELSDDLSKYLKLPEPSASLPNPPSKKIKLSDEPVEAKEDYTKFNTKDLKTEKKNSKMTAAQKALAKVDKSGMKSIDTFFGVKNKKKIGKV
Chain of UniProt Q13530 (Q13530 whole entry, looked up): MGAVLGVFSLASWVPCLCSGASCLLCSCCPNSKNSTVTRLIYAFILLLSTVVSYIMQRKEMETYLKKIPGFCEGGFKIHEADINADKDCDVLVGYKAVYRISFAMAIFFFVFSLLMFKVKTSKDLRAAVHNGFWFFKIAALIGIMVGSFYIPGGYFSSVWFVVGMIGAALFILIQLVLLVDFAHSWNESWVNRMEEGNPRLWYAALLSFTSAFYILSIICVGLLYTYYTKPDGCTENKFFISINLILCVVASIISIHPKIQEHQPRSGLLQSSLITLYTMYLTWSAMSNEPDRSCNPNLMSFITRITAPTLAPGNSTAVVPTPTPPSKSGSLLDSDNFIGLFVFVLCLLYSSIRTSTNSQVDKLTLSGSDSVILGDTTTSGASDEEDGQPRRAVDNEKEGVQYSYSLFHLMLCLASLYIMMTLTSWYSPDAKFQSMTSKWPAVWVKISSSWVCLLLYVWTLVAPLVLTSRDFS

With RNF40 (UniProt O75150), the log2 fold change is 0.001 in [1]; 0.008 in [2]; 0.043 in experiment [3]; -0.005 in [4]; -0.047 in experiment [5]; 0.002 in experiment [6]. Besides, the log2 fold change in [7] is 0.011; in experiment [8], -0.033; in experiment [9] it was 0.033; in [10], -0.012.
Take RAP1B (UniProt F5GZG1): the log2 fold change in [1] is 0.025; in [2], -0.069; in experiment [3] it was 0.043; in experiment [4] it was -0.013; in experiment [5], -0.015; in experiment [7] it was 0.471. Moreover, the log2 fold change in [8] is 0.041; in experiment [9] it was 0.094; in [10], -0.038.
For the target REXO4 (UniProt Q9GZR2), the log2 fold change in experiment [1] was -0.018; in experiment [2], 0.007; in experiment [3] it was 0.088; in experiment [4], 0.013; in experiment [5], -0.034; in experiment [6] it was 0. Moreover, the log2 fold change is 0.452 (active) in [7], -0.184 in experiment [8], -0.002 in [9] and 0.013 in [10].
As for SEC16A isoform 5 (UniProt O15027), the log2 fold change was 0.03 in experiment [1]; 0.019 in experiment [2]; 0.021 in experiment [3]; 0.038 in [4]; -0.028 in experiment [5]; 0.006 in experiment [6]. Moreover, the log2 fold change in experiment [7] is 0.008; in experiment [8], -0.037; in experiment [9] it was 0.013; in experiment [10], -0.01.
For the target RNASEH2B (UniProt Q5TBB1), the log2 fold change in [1] is -0.008; in experiment [2], 0.034; in experiment [3] it was -0.035; in experiment [4], -0.056; in experiment [5], -0.044; in [6], -0.001. In addition, the log2 fold change is 0.026 in experiment [7], -0.101 in experiment [8], -0.022 in [9] and 0.062 in [10].
For RTN4IP1 (UniProt Q8WWV3), the log2 fold change in [1] is -0.02; in [2], 0.047; in experiment [3], -0.049; in [4], -0.018; in experiment [5], -0.014; in experiment [6] it was -0.007. Moreover, the log2 fold change was 0.058 in [7], -0.106 in experiment [8], -0.048 in [9] and 0.015 in experiment [10].
With RHBDD1 (UniProt Q8TEB9), the log2 fold change in experiment [1] was 0.105; in [2] it was -0.08; in experiment [3], -0.05; in experiment [4] it was -0.16; in experiment [5], -0.074; in [7], 0.016. Also, in experiment [8], the log2 fold change was -0.029.
Turning to RAB5IF isoform 5 (UniProt Q9BUV8), the log2 fold change in [1] is -0.075; in [2], 0.129; in experiment [3], 0.142; in experiment [4], -0.03; in experiment [5], -0.398; in experiment [7] it was 0.928 (active). The log2 fold change in [8] was -0.362; in experiment [9] it was 0.009.
In the case of RPS29 (UniProt P62273), the log2 fold change in [1] is -0.005; in [2], 0.039; in experiment [3] it was -0.034; in experiment [4], -0.028; in [5], 0.078; in [6], 0.109. Also, the log2 fold change was 1.01 (active) in experiment [7], -0.262 in experiment [8], -0.007 in [9] and -0.133 in [10].
As to SAP30 (UniProt O75446), the log2 fold change is -0.016 in experiment [1]; 0.006 in [2]; 0.051 in experiment [3]; 0.063 in experiment [4]; -0.054 in [5]; 0.103 in experiment [7]. Moreover, the log2 fold change in experiment [8] was -0.022; in experiment [9] it was 0.016; in experiment [10] it was -0.013.
On to RPL27 (UniProt P61353), for which the log2 fold change is -0.022 in [1]; -0.002 in experiment [2]; 0.011 in [3]; -0.001 in experiment [4]; -0.008 in experiment [5]; -0.001 in experiment [6]. Besides, the log2 fold change is 0.572 (active) in experiment [7], -0.079 in experiment [8], 0.019 in experiment [9] and -0.015 in experiment [10].
Regarding RAB6D (UniProt Q53S08), the log2 fold change in [1] is 0.005; in experiment [2], -0.033; in experiment [3], 0.15; in experiment [4], 0.289 (active); in experiment [5], 0.033; in [6], -0.049. In addition, the log2 fold change in [7] was -0.065; in [8], 0.018; in [9], -0.053; in experiment [10] it was -0.025.
As for SERINC3 (UniProt Q13530), the log2 fold change in [1] was 0.05; in [2], 0.074; in experiment [3], -0.02; in experiment [4] it was 0.039; in [5], 0.066; in experiment [6], -0.05. The log2 fold change in [7] is -0.443 (active); in experiment [8], 0.224; in experiment [9] it was 0.052; in [10] it was 0.081.
As to RPS6KB1 (UniProt P23443), the log2 fold change in experiment [1] was -0.052; in experiment [2] it was -0.001; in experiment [3], 0.068; in experiment [4], -0.109; in experiment [5], -0.041; in experiment [6], 0.078. In addition, the log2 fold change in experiment [7] is -0.155; in experiment [8], 0.185; in [9], -0.022; in experiment [10], 0.074.
As for RAP1GAP isoform 4 (UniProt P47736), the log2 fold change in experiment [1] is 0.009; in experiment [2], 0.055; in experiment [3] it was 0.008; in experiment [4], 0.044; in experiment [5], -0.075; in experiment [6], 0.003. For the same target, the log2 fold change in experiment [7] is -0.038; in experiment [8], 0.02; in experiment [9], 0.06; in experiment [10] it was 0.029.
